From PubChem
The list is not random: actives were taken first. Their share in the collection is about 21%.
DT40 TDP1 no CPT: qHTS for Inhibitors of human tyrosyl-DNA phosphodiesterase 1 (TDP1): qHTS in cells in absence of CPT. DT40 Tdp1-/- hTDP1 cells, no CPT, ATP luminescence, 48 h. Potency, µM (series often up to 46.2 µM), without a hit: at the top dose activity change, negative = growth inhibition, actives largely listed as inhibitors. 420,000 tested, 15% active. AID 686978, 2013; also: potency is read from the fitted curve at half-maximal effect; % is scaled to controls: 0 for no effect and ±100 for the full control effect; nearly all actives have a fitted effect of over 55% in size
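Growth of hTDP1-complemented DT40 Tdp1-knockout cells is measured by ATP luminescence after at least 48 hr compound exposure at 37 °C, with DMSO substituting for the 20 nM CPT used in the parallel screen.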
DRD3 agonist: qHTS of D3 Dopamine Receptor Agonist: qHTS; 410,000 tested, 0.58% active; AID 652048, 2013; D(3) dopamine receptor (Homo sapiens), P35462; D3R DiscoveRx beta-arrestin cells, luminescence, 90 min; max activation, %; in the data active = max activation above about 30%; also: 0% is about no effect
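Agonist-mode cell screen: cells plated at 1500/well and incubated overnight at 37 °C, then exposed to library compounds for 90 min at 37 °C. Detection reagent was added for 30–60 min at room temperature, and luminescence was read.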
IL-1B inflam inh: qHTS for Inhibitors of Inflammasome Signaling: IL-1-beta AlphaLISA Primary Screen; THP-1 LPS/ATP IL-1B secretion, AlphaLISA, 16 h; active compounds read low; activity change, % at 57.5 µM; 360,000 tested, 4.7% active; in the data active = activity change below about -50%; inconclusive = mostly about -30% to -49%; also: % is scaled to controls: 0 for no effect and ±100 for the full control effect
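Secreted IL-1B measured by AlphaLISA bead assay after 16 h compound exposure of THP-1 cells; compounds (final up to 57.5 uM) added 1 h before LPS (250 ng/mL) and ATP (1.25 mM) stimulation; lower signal means less secretion.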
ClpP mod: qHTS Assay for Activators of ClpP; ATP-dependent Clp protease proteolytic subunit (Bacillus subtilis (strain 168)), P80244; purified B. subtilis ClpP, FRET peptide cleavage, 20 min; Potency, µM (titrated, usually from 57.5 µM), for the others: top-dose activity change, negative = active; 340,000 tested, 1.9% active; AID 651965, 2013; active = well fitted falling curve with a large enough effect; inconclusive = small, poorly fitted or top-dose-only effect; inactive = no such curve, though single readings can be large or run the other way; also: potency is read from the fitted curve at half-maximal effect; the source files actives as falling curves though it sought activators and does not explain the sign; nearly all actives have a fitted effect of over 65% in size
Target sequence (P80244 whole entry, looked up): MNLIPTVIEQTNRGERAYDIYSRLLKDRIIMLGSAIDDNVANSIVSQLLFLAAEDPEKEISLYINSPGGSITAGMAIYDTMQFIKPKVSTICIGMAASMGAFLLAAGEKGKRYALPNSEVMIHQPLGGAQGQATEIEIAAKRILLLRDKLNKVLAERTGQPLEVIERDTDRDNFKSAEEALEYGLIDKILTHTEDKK
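Purified B. subtilis ClpP, 10 microg/mL final in Tris/HCl pH8 with KCl, BSA, glycerol and Tween-20, cleaved an Abz/nitrotyrosine-quenched decapeptide. Fluorescence (ex 320, em 430) was read at 0 and 20 min at room temperature. Delta was normalized to 5.8 microM ADEP and DMSO/no-enzyme controls.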
TDP1 cell CPT: qHTS for Inhibitors of human tyrosyl-DNA phosphodiesterase 1 (TDP1): qHTS in cells in presence of CPT | chicken DT40 Tdp1-/-;hTDP1 cells + 20 nM CPT, ATP luminescence, 48 h | Potency, µM (top dose mostly 46.2 µM), inactives show top-dose activity change, negative = growth inhibition, hits mostly inhibitors | 420,000 tested, 12% active | AID 686979, 2013; also: potency is read from the fitted curve at half-maximal effect; % is scaled to controls: 0 for no effect and ±100 for the full control effect; nearly all actives have a fitted effect of over 55% in size
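Chicken DT40 Tdp1-/- cells complemented with human TDP1, 400 cells/well, exposed to compounds plus 20 nM camptothecin for at least 48 h at 37 C; viability read as ATP content by CellTiter-Glo luminescence.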
DRD3 antagonist: qHTS of D3 Dopamine Receptor Antagonist: qHTS; D(3) dopamine receptor (Homo sapiens), P35462; D3R cells, DiscoveRx beta-arrestin luminescence, antagonist mode; active compounds read low; max response, negative = inhibition, %; 360,000 tested, 2.5% active; in the data active = max response below about -50%; inconclusive = no clear call, values can overlap the other calls; also: % is scaled to controls: 0 for no effect and ±100 for the full control effect
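Cells expressing the human receptor were seeded at 1500 cells/well, incubated overnight at 37 degrees C in 5% CO2, then exposed to library compounds with dopamine controls for 90 minutes at 37 degrees C before luminescent detection.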
* hit, by the source's call. Unless noted, calls follow the shape of the dose curve; as a rule, active = well fitted inhibition curve with a large enough effect; inconclusive = small, poorly fitted or top-dose-only effect; inactive = flat fitted curve, though single readings scatter.

Results for O=C(O)CC1SC(N/N=C/c2ccc(Br)cc2)NC1=O (centres undefined) ?
DT40 TDP1 no CPT: 7.4%; DRD3 agonist: 0.6; IL-1B inflam inh: 26.2; ClpP mod: -0.9%; TDP1 cell CPT: -2.9%; DRD3 antagonist: 0.6

What do the screens show for `Cn1cnc([N+](=O)[O-])c1Sc1nc(N)nc2c1ncn2C1OC(CO)C(O)C1O` (centres undefined)?
DT40 TDP1 no CPT: inconclusive; DRD3 agonist: -12.1; IL-1B inflam inh: -19.0; ClpP mod: -1.0%; TDP1 cell CPT: inconclusive; DRD3 antagonist: 6.2

What do the screens show for `CC1(C(=O)NC2CCN(Cc3ccccc3)CC2)CCN1Cc1ccc(OC(F)(F)F)cc1` (centres undefined)?
DT40 TDP1 no CPT: inconclusive; DRD3 agonist: -13.3; IL-1B inflam inh: -7.2; ClpP mod: 1.1%; TDP1 cell CPT: inconclusive; DRD3 antagonist: -65.4*

Results for Cc1nc(-c2ccc(S(=O)(=O)N(C)Cc3ccccc3)cc2)co1 ?
DT40 TDP1 no CPT: 20.6µM*; DRD3 agonist: 0.5; ClpP mod: -5.5%; TDP1 cell CPT: 25.9µM*

What do the screens show for `COc1ccc(CNC(=O)C2CCN(Cc3nc(-c4ccc(OC)c(OC)c4)oc3C)CC2)cc1`?
DT40 TDP1 no CPT: inconclusive; DRD3 agonist: 5.2; ClpP mod: -18.9%; TDP1 cell CPT: inconclusive

Results for Cc1cc(NC(=O)CSc2nnc(-c3cccnc3)n2Cc2ccccc2)no1 ?
DT40 TDP1 no CPT: -3.9%; DRD3 agonist: -4.3; IL-1B inflam inh: -0.4; ClpP mod: 3.16µM*; TDP1 cell CPT: -2.5%; DRD3 antagonist: 3.3

How did COc1cccc(NC(=O)C2CCN(c3nnc(-n4c(C)ccc4C)s3)CC2)c1 do in these assays?
DT40 TDP1 no CPT: inconclusive; DRD3 agonist: 0.4; ClpP mod: 1.0%; TDP1 cell CPT: inconclusive

How did CSc1ncccc1C(=O)N1CCN(S(=O)(=O)c2ccc(C)cc2)CC1 do in these assays?
DT40 TDP1 no CPT: -19.5%; DRD3 agonist: 2.8; IL-1B inflam inh: 22.8; ClpP mod: -1.2%; TDP1 cell CPT: -1.1%; DRD3 antagonist: -17.4

How did COc1ccc(C(=O)c2ccc(N3CCOCC3)cc2)c(OC)c1 do in these assays?
DT40 TDP1 no CPT: inconclusive; DRD3 agonist: -4.6; IL-1B inflam inh: -18.3; ClpP mod: -1.3%; TDP1 cell CPT: inconclusive; DRD3 antagonist: 0.3

How did O=C(Nc1cccc(Cl)c1)NC1CC2CCC(C1)N2Cc1cccs1 (centres undefined) do in these assays?
DT40 TDP1 no CPT: 25.9µM*; DRD3 agonist: -0.2; IL-1B inflam inh: -15.7; ClpP mod: 2.3%; TDP1 cell CPT: 20.6µM*; DRD3 antagonist: -97.8*

How did Cc1ccc(N2C(=O)C3C4C=CC(CNC(=S)Nc5ccc(Cl)cc5)(O4)C3C2=O)cc1 (centres undefined) do in these assays?
DT40 TDP1 no CPT: 23.1µM*; DRD3 agonist: 4.0; IL-1B inflam inh: -19.0; ClpP mod: -2.9%; TDP1 cell CPT: inconclusive; DRD3 antagonist: 17.4

How did CCc1nnc(NC(=O)CSCc2cc(=O)c3ccc(C)cc3[nH]2)s1 do in these assays?
DT40 TDP1 no CPT: -2.0%; DRD3 agonist: -1.8; ClpP mod: -8.9%; TDP1 cell CPT: -0.6%

How did CC1(C(=O)NC2CCN(Cc3ccccc3)CC2)CCN1Cc1ccc2ccccc2c1 (centres undefined) do in these assays?
DT40 TDP1 no CPT: inconclusive; DRD3 agonist: -10.7; IL-1B inflam inh: 0.0; ClpP mod: -7.3%; TDP1 cell CPT: inconclusive; DRD3 antagonist: -97.1*

How did CCOC(=O)c1c(C)c(C(=O)N2CCc3ccccc3C2)c(C)n1CC do in these assays?
DT40 TDP1 no CPT: 25.9µM*; DRD3 agonist: 8.8; IL-1B inflam inh: 16.9; ClpP mod: -1.3%; TDP1 cell CPT: inconclusive; DRD3 antagonist: -14.7
